# “And” between values parts separate entries of the source, which are not always exact repeats. Equal values may be shown once. Where a name gives a salt, the structure may show the parent alone. About 620 (11%) of roughly 5,800 compounds showed activity. The full list was thinned out, with actives kept by preference. A number with no mark means an inactive call.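 The calls were made as follows: active = score above a cut-off or among the top three wells of a plate; in these data no inactive exceeds 0.85.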
# Tested on: primary human hepatic stellate cells (donor 1)
# Test: scaled lipid accumulation score (0 = DMSO-like, 1 = nortriptyline-like); higher = stronger HSC inactivation (lipid re-accumulation), active = hit call of the paper
# Conditions: 48 h
# [1] = library stock concentration: 10 mM
# [2] = library stock concentration: 1 mM
# [3] = library stock concentration: 6.9 mM
# [4] = library stock concentration: 3.33 mM
# [5] = library stock concentration: 9.4 mM
structure (smiles),measurement,setting,value
CC(C)(C)OC(=O)NC1[C@H]2CNC[C@@H]12 (stereo not given in full),scaled lipid accumulation score,[1],≤ -0.033
CCCCCCCCCCCCCCCCSP(=O)([O-])OCC[N+](C)(C)C [thio-Miltefosine],scaled lipid accumulation score,[2],≤ 0
CCCCC/C=C\C/C=C\C/C=C\C/C=C\CCCC(=O)NCc1ccoc1,scaled lipid accumulation score,[2],≤ 0
CCCCC(C#N)(Cn1cncn1)c1ccc(Cl)cc1 (stereo not given) [Myclobutanil],scaled lipid accumulation score,[3],≤ 0
[O-][n+]1ccccc1[S-].[O-][n+]1ccccc1[S-].[Zn+2] [Pyrithione zinc],scaled lipid accumulation score,library stock concentration: 6.3 mM,0.435
same,scaled lipid accumulation score,[1],0.127
Fc1cc(F)c2c(c1)[C@H]1C=CC[C@@H]1C(c1cccnc1)N2 (stereo not given in full) [Golgicide A],scaled lipid accumulation score,[4],0.872 (active)
same,scaled lipid accumulation score,[1],1.03 (active)
c1cncc([C@@H]2CCCN2)c1 [Nornicotine],scaled lipid accumulation score,[1],≤ 0
c1cncc([C@@H]2CCCCN2)c1 [Anabasine],scaled lipid accumulation score,,≤ 0
C[C@H](CCC(=O)O)C[C@H](C)C[C@H](C)C(=O)/C=C(\O)[C@H](C)C[C@H](C)C/C=C/[C@@H](C)[C@@H](O)[C@@H](C)[C@@H](O)C[C@@H]1CC[C@@](C)([C@H]2CC[C@@](C)([C@@H](C)O)O2)O1 [Ionomycin],scaled lipid accumulation score,library stock concentration: 7.1 mM,0.48
O=C1CN=C(c2ccccc2)c2cc([N+](=O)[O-])ccc2N1 [Nitrazepam],scaled lipid accumulation score,[1],≤ 0
COc1ccc2[nH]cc(CCN)c2c1 [5-Methoxytryptamine],scaled lipid accumulation score,[1],≤ 0
COc1ccc(CNC(=O)/C=C/c2ccc3[nH]cc(CCN(C)C)c3c2)cc1 [listing 1 of 2 here],scaled lipid accumulation score,[1],1.03 (active)
COc1ccc2[nH]cc(CCN)c2c1 [O-Methylserotonin hydrochloride],scaled lipid accumulation score,[1],≤ -0.055
COc1ccc(CNC(=O)/C=C/c2ccc3[nH]cc(CCN(C)C)c3c2)cc1 [listing 2 of 2 here],scaled lipid accumulation score,[1],0.736
O[C@H]1[C@H](O)[C@@H](O)CN2CC[C@H](O)[C@H]12 [Castanospermine],scaled lipid accumulation score,[1],≤ 0
same,scaled lipid accumulation score,library stock concentration: 26.4 mM,0.125
CCCCCC=CCC=CCC=CCC=CCCCC(=O)NCC(O)CC(=O)O (stereo not given) [N-Arachidonoyl-3-hydroxy-.gamma.-Aminobutyric Acid],scaled lipid accumulation score,[2],≤ 0
CC[C@H]1CN2CC[C@H]1C[C@H]2[C@H](O)c1ccnc2ccc(OC)cc12 [Hydroquinine hydrobromide hydrate],scaled lipid accumulation score,,≤ 0
CCCC[C@H]1C(=O)O[C@H](C)[C@H](NC(=O)c2cccc(NC=O)c2OC)C(=O)O[C@@H](C)[C@@H]1OC(=O)CC(C)C [2-methoxyantimycin A3],scaled lipid accumulation score,[5],0.292
CC(C)(C)c1cc(C=C(C#N)C#N)cc(C(C)(C)C)c1O [Tyrphostin A9],scaled lipid accumulation score,[1],0.728
CC(C)(C)c1cc(C=C(C#N)C#N)cc(C(C)(C)C)c1O [Tyrphostin 9] [listing 1 of 2 here],scaled lipid accumulation score,[1],1.27 (active)
CC(C)(C)c1cc(C=C(C#N)C#N)cc(C(C)(C)C)c1O [Tyrphostin 9] [listing 2 of 2 here],scaled lipid accumulation score,[4],0.175
same,scaled lipid accumulation score,library stock concentration: 17.7 mM,0.752
CC(C)(C)c1cc(C=C(C#N)C#N)cc(Br)c1O,scaled lipid accumulation score,[4],≤ 0
same,scaled lipid accumulation score,[1],≤ 0
C[C@]12CC[C@H]3[C@@H](CCC4=CC(=O)CC[C@@]43C)[C@@H]1CC[C@@H]2O [Testosterone],scaled lipid accumulation score,[3],0.032
same,scaled lipid accumulation score,[1],0.108 and 0.479
Oc1cc2c(cc1O)[C@H]1c3ccccc3CN[C@@H]1CC2 (racemic) [Dihydrexidine hydrochloride],scaled lipid accumulation score,[1],0.823
"CCCC[N+]1(C)[C@@H]2C[C@@H](OC(=O)[C@H](CO)c3ccccc3)C[C@H]1[C@@H]1O[C@@H]12 (single isomer, unassigned; (-)) [(-)-Scopolamine,n-Butyl-, bromide]",scaled lipid accumulation score,[1],≤ 0
CC(N)Cc1c[nH]c2ccc(OCc3cccs3)cc12.Cl (stereo not given) [BW 723C86 hydrochloride],scaled lipid accumulation score,[1],1.3 (active)
CC(N)Cc1c[nH]c2ccc(OCc3cccs3)cc12.Cl (stereo not given),scaled lipid accumulation score,[1],1.18 (active)
CNCCc1c[nH]c2ccc(O)cc12 [N-omega-Methyl-5-hydroxytryptamine oxalate salt],scaled lipid accumulation score,[1],≤ -0.055
CC(N)Cc1c[nH]c2ccc(O)cc12 (stereo not given),scaled lipid accumulation score,[1],≤ 0
CC(N)Cc1c[nH]c2ccc(O)cc12 (stereo not drawn) [alpha-Methyl-5-hydroxytryptamine maleate],scaled lipid accumulation score,[1],≤ -0.055
CCCCCCCCCOc1ccc2[nH]cc(CCN)c2c1 [5-Nonyloxytryptamine],scaled lipid accumulation score,library stock concentration: 9.9 mM,0.5
CC(N)Cc1c[nH]c2ccc(OCc3cccs3)cc12 (stereo not given),scaled lipid accumulation score,[2],0.315
CN1CCC2=C[C@H](O)[C@H]3OC(=O)c4cc5c(cc4[C@H]3[C@@H]21)OCO5 [Hippeastrine hydrobromide],scaled lipid accumulation score,,≤ 0
O=S(=O)(c1c(O)c(Cl)cc(Cl)c1Cl)c1c(O)c(Cl)cc(Cl)c1Cl [p38 MAP Kinase Inhibitor IV],scaled lipid accumulation score,[4],≤ 0
CCCCC/C=C\C/C=C\C/C=C\C/C=C\CCCC(=O)NCCS(=O)(=O)O [N-Arachidonoyl Taurine],scaled lipid accumulation score,[2],0.01
O=C1C2CCN(CC2)C1(CO)CO [listing 1 of 2 here],scaled lipid accumulation score,[2],≤ 0
same,scaled lipid accumulation score,[1],0.045
O=C1C2CCN(CC2)C1(CO)CO [listing 2 of 2 here],scaled lipid accumulation score,library stock concentration: 27 mM,0.911 (active)
CC(=O)C1=C(O)[C@@H]2[C@H]3c4c[nH]c5cccc(c45)C[C@H]3C(C)(C)N2C1=O [Cyclopiazonic Acid],scaled lipid accumulation score,[1],0.021
CC(=O)C1=C(O)[C@@H]2[C@H]3c4c[nH]c5cccc(c45)C[C@H]3C(C)(C)N2C1=O [Cyclopiazonic acid],scaled lipid accumulation score,library stock concentration: 14.9 mM,0.019
"BrC1C(Br)C(Br)C(Br)C(Br)C1Br (stereo not given) [1,2,3,4,5,6-Hexabromocyclohexane]",scaled lipid accumulation score,[1],≤ -0.001
CC1=C2C[C@H]3[C@@H](CC=C4C[C@@H](O)CC[C@@]43C)[C@@H]2CC[C@]12O[C@@H]1C[C@H](C)CN[C@H]1[C@H]2C [Cyclopamine],scaled lipid accumulation score,library stock concentration: 12.1 mM,0.19
COC(=O)/C=C/C(=O)N[C@@H]1CC[C@@]2(O)[C@H]3Cc4ccc(O)c5c4[C@@]2(CCN3CC2CC2)[C@H]1O5,scaled lipid accumulation score,[1],0.325
COc1ccc2c3c([nH]c2c1)C(C)=NCC3 [Harmaline hydrochloride dihydrate],scaled lipid accumulation score,,0.371
CC1=NCCc2c1[nH]c1cc(O)ccc21.Cl.O.O [Harmalol hydrochloride dihydrate],scaled lipid accumulation score,,0.979 (active)
COc1ccc2c3c([nH]c2c1)C(C)=NCC3 [Harmaline],scaled lipid accumulation score,[1],0.389
CC1=NCCc2c1[nH]c1cc(O)ccc21 [Harmalol hydrochloride],scaled lipid accumulation score,[1],≤ 0
COC1=C[C@@H]2C3=C([C@@H]2C1=O)[C@@H](NC(C)=O)CCc1cc(OC)c(OC)c(OC)c13 [Lumicolchicine gamma],scaled lipid accumulation score,,≤ 0
"c1ccc(C2CNCc3ccccc32)cc1 (stereo not given) [4-Phenyl-1,2,3,4-tetrahydroisoquinoline hydrochloride]",scaled lipid accumulation score,[1],0.217
Cl.Cl.Fc1ccc(C(OCCN2CCN(CCCc3ccccc3)CC2)c2ccc(F)cc2)cc1 [listing 1 of 2 here],scaled lipid accumulation score,[1],0.942 (active)
Fc1ccc(C(OCCN2CCN(CCCc3ccccc3)CC2)c2ccc(F)cc2)cc1,scaled lipid accumulation score,[1],≤ -0.061
Clc1ccc(C(OCCN2CCCCC2)c2ccccc2)cc1 (stereo not given) [Cloperastine hydrochloride],scaled lipid accumulation score,,0.488
same,scaled lipid accumulation score,[1],0.544
Cl.Cl.Fc1ccc(C(OCCN2CCN(CCCc3ccccc3)CC2)c2ccc(F)cc2)cc1 [listing 2 of 2 here],scaled lipid accumulation score,,0.864 (active)
c1ccc(CCCN2CCN(CCOC(c3ccccc3)c3ccccc3)CC2)cc1,scaled lipid accumulation score,[1],≤ -0.07 and 0.566
Fc1ccc(C(OCCN2CCN(C/C=C/c3ccccc3)CC2)c2ccc(F)cc2)cc1,scaled lipid accumulation score,[1],0.507
"CC(N)Cc1cccc(C(F)(F)F)c1 (single isomer, unassigned; (+)) [(+)-Norfenfluramine hydrochloride]",scaled lipid accumulation score,[1],0.072
CC(=O)[O][Hg][c]1ccccc1 [Phenylmercuric acetate],scaled lipid accumulation score,library stock concentration: 5.9 mM,0.512
same,scaled lipid accumulation score,[1],0.358
O=[N+]([O-])OCC(CO[N+](=O)[O-])O[N+](=O)[O-] [Nitroglycerin],scaled lipid accumulation score,library stock concentration: 8.8 mM,0.395
CCCCC/C=C\C/C=C\C/C=C\C/C=C\CCCC(=O)NCCc1ccc(O)c(O)c1 [N-Arachidonoyl Dopamine],scaled lipid accumulation score,[2],≤ 0
CCCCC/C=C\C/C=C\C/C=C\C/C=C\CCCC(=O)N[C@H](C)COP(=O)(O)O [R-1 Methanandamide Phosphate],scaled lipid accumulation score,[2],≤ 0
Cc1[nH]c2ccc(Cl)cc2c1C1=CCNCC1.Cl,scaled lipid accumulation score,[1],1.1 (active)
C#CCOC(=O)C1=CCCN(C)C1 [Arecaidine propargyl ester hydrobromide],scaled lipid accumulation score,[1],≤ 0
C#CCOC(=O)C1=CCCN(C)C1 [Arecaidine propargyl ester tosylate],scaled lipid accumulation score,[1],≤ 0
C[C@]12CCC(=O)C=C1CC[C@@H]1[C@@H]2CC[C@@]2(C)[C@H]1CC[C@]2(C)O [Methyltestosterone],scaled lipid accumulation score,[1],0.073
COc1ccc2c(c1)[nH]c1c(C)nccc12 [Harmine] [listing 1 of 2 here],scaled lipid accumulation score,[2],0.141
same,scaled lipid accumulation score,[1],0.762
Cc1nccc2c1[nH]c1cc(O)ccc12 [Harmol hydrochloride],scaled lipid accumulation score,[1],≤ 0
COc1ccc2c(c1)[nH]c1c(C)nccc12.Cl [Harmine hydrochloride],scaled lipid accumulation score,,0.89 (active)
Cc1nccc2c1[nH]c1ccccc12 [Harmane hydrochloride],scaled lipid accumulation score,,0.089
COc1ccc2c(c1)[nH]c1c(C)nccc12 [Harmine] [listing 2 of 2 here],scaled lipid accumulation score,[5],0.851 (active)
Cc1nccc2c1[nH]c1ccccc12 [Harmane],scaled lipid accumulation score,[1],0.671
COc1ccc2[nH]c3c(c2c1)CCN=C3C [Methoxy-6-harmalan],scaled lipid accumulation score,,0.039

# From the supplement of paper PMC9135407
